From PubChem BioAssay (NCI)
The panel holds about 79,000 compounds, 15% with a hit somewhere; the sample as a whole holds those more often. Values without a mark were called inactive. Active and inactive are the calls of the source. No stated cut-off is given here; in the data, active means growth inhibition above about 70%; inactive means the rest.

Assay: NCI Yeast Anticancer Drug Screen. Data for the mec2-1 strain (AID 157)
Details: S. cerevisiae mec2-1 strain, at 50.0 µM, active compounds read high
In short: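 Mutant yeast (mec2-1) grown with compound; growth inhibition relative to vehicle control reported.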

Structure (SMILES)	growth inhibition
O=C(O)c1cccc(S(=O)(=O)NN2C(=O)CSC2c2ccccc2Cl)c1 (stereo not given)	-3.95%
CCCCn1cccc1	10.2%
Cc1cc2nnc(-c3cccc([N+](=O)[O-])c3)n2c2nnnn12	31.1%
O=C(CNc1ccc(Cl)cc1Cl)NC1C=Cc2ccc(S(=O)(=O)Nc3ccc(Cl)cc3Cl)cc2C1=O (stereo not given)	20.4%
CC1CCC(NC(=O)NCCCl)c2ccccc21 (stereo not given)	-1.3%
COc1cccc(/C=C(\C#N)C(=O)c2ccccc2)c1	19.6%
O=C(c1ccccc1)C(c1ccccc1)C1(O)C(=O)Nc2ccc(Br)cc21 (stereo not given)	7.35%
CC1=C(C)C(N(C)C)CS(=O)(=O)O1 (stereo not given)	-18.4%
O=C1CCC2c3ccccc3NCN12 (stereo not given)	7.75%
CC1(C)C2CCC1(CC(=O)O)C(O)C2=O (stereo not given)	-23.2%
CCN(CC)CCOC(=O)Cc1cccc2c(=O)cc(-c3ccc(OC)cc3)oc12	-9.95%
O=C1C=C(c2ccccc2)C(c2ccccc2)=C1	2.8%
COC(=O)c1cc(Cl)ccc1NC(=O)C1CCCCC1	15.8%
CN(CC(=O)c1ccc(Cl)cc1)Cc1ccccc1	-8.8%
CS(=O)(=O)c1c(N)c2nc(Cl)cn2c2nc3ccccc3nc12	-2.1%
O=c1cc(C(Br)(Br)Br)[nH]c2ccccc12	3.25%
NS(=O)(=O)N1CN(S(N)(=O)=O)CN(S(N)(=O)=O)C1	4.1%
CC(C)N1C(=O)NC(=O)C12CCN(Cc1ccccc1)CC2	-1.65%
Cc1cc(O)c(C(c2cccnc2)c2c(O)cc(C)[nH]c2=O)c(=O)[nH]1	-14.8%
COc1ccc(NS(=O)(=O)c2ccc(N=Cc3c4ccccc4nc4ccccc34)cc2)nn1	95.5% (active)

Structure (SMILES)	growth inhibition
Cc1cc(C)cc(N=Nc2c(N)nc(N)[nH]c2=O)c1	-10.7%
CCOC(=O)c1ccc(NCc2ccc3nc(OC)c(OC)nc3c2)cc1	-20.5%
CC(c1ccccc1)C(C)(C)O (stereo not given)	-8.25%
CCC(C)CC(O)CC(C)C (stereo not given)	8.85%
[CH3][Sn]([CH3])([O]C(=O)c1ccc2c(c1)OCO2)[O]C(=O)c1ccc2c(c1)OCO2	-3.25%
CN(C)c1ccc(/C=C(/NC(=O)c2ccccc2)C(N)=O)cc1	4.55%
Cc1ccc(C(=O)OC(C)C)cc1N=NN(C)C	-11.4%
CSc1nn(C)c2cc(C)c3ccccc3[n+]12	-7.8%
O=C1OCCc2c1[nH]c1ccccc21	10.7%
CC(C)(O)C(O)(c1ccccc1)c1ccccc1	2.75%
C/C(=N/O)c1ccc[nH]1	9%
CCCCCC(C/C=N/N(C)C)C(O)(C(F)(F)F)C(F)(F)F (stereo not given)	2.1%
O=S(=O)(N/N=C/c1ccc(Cl)c(Cl)c1)c1ccccc1	13.6%
COC(=O)CC1(C(=O)OC)Nc2ccc(Cl)cc2C(=O)O1 (stereo not given)	1.85%
CCCCOC(=O)C(C)OC(=O)OC (stereo not given)	-13%
CCCCOC(=O)c1ccc(NC(=O)CCCN(CC)CC)cc1	-2.3%
CS(=O)(=O)OCCC(O)COS(C)(=O)=O (stereo not given)	-7.25%
Cc1ccc(O)c(C(=O)CCCC(=O)c2cc(C)ccc2O)c1	7.9%
COc1ccc(-c2cc(=O)c3c(OC)cccc3o2)c(OC)c1OC	-12.7%
N/N=C(\C(=O)Nc1ccc(Cl)cc1Cl)C(c1cnc2ccccc2n1)[N+](=O)[O-] (stereo not given)	-21.9%
